# Only some compounds are listed: those with a hit (about 8.3% of all), similar ones and a draw of the others.
# FBPA Giardia inh: Giardia lamblia aldolase inhibition | A8B2U2 | purified Giardia FBPA | Potency, µM (top dose mostly 59.6 µM), inactives show top-dose activity, negative = inhibition, hits mostly inhibitors | 290,000 compounds, 0.71% hits | AID 2451; further: potency means the concentration at half of the fitted maximal effect; nearly all actives have a fitted effect of over 55% in size
# Target sequence (A8B2U2 whole entry, looked up): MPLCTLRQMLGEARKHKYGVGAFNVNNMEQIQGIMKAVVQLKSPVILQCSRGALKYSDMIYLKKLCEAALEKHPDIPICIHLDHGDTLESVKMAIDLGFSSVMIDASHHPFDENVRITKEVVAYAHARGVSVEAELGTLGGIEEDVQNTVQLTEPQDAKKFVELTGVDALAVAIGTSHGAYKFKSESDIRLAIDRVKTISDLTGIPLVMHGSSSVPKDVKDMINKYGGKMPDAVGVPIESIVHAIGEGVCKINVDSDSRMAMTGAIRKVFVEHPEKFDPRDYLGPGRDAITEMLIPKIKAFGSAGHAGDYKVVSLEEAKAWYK
#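 40 nM FBPA preincubated 10 min at RT with compound (up to 57.5 uM final), then substrate plus GAPDH/TPI/NAD/arsenate coupling and diaphorase/resazurin added. Fluorescence read after 20 min at RT, 525/598 nm.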
# Lassa entry inh: inhibitors of Lassa virus binding or cell entry | 300,000 compounds, 1.2% hits | Lassa virus pseudotype entry inhibition, cell reporter | Potency, µM (doses to about 37.9 µM), for the others: at the top dose activity change, negative = inhibition, hits mostly inhibitors; calls by dose curve; tested in HEK293 cells; further: potency means the concentration at half of the fitted maximal effect; nearly all actives have a fitted effect of over 50% in size
# HCV inh: blocks hepatitis C virus; 340,000 compounds, 3.4% hits; AID 651820; Huh7.5.1 HCVcc-Cre infection, luciferase reporter, 44 h; Potency, µM (doses to about 41.8 µM), for the others: at the top dose activity change, negative = inhibition, usual class: inhibitors; further: potency means the concentration at half of the fitted maximal effect
#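 Infectious HCV cell culture screen: compound-treated cells (1,000/well, pre-plated 4 h) are infected with HCVcc-Cre at roughly 0.5 moi and grown 44 h. Infection is quantified by luciferase signal after 15 min substrate incubation at room temperature.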
# HCMV antiviral: inhibitors of human cytomegalovirus; activity change, negative = inhibition, % at 57.5 µM; 410,000 compounds, 4.5% hits; HFF cells, HCMV-luciferase reporter, 72 h; hits give low values; AID 1259415; in the data active means activity change below about -60%; inconclusive means no clear call, values can overlap the other calls; inactive means above about -39%
#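 Inhibition of viral replication was scored as loss of reporter luminescence in HFFs infected with HCMV-luciferase (MOI 1 PFU/cell) for 72 h; compounds tested at 2 doses, normalized to buffer and Salinomycin controls.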
# Marburg entry inh: blocks Marburg virus binding to or entry into cells; Potency, µM (doses to about 37.8 µM), inactives show top-dose activity change, negative = inhibition, actives largely listed as inhibitors; AID 540276; Marburg virus pseudotyped entry inhibition, cell reporter; 300,000 compounds, 1.8% hits; calls by dose curve; tested in HEK293 cells; further: potency means the concentration at half of the fitted maximal effect
# FMDV inh: foot and mouth disease virus antiviral activity; Potency, µM (highest dose often 57.9 µM), for the others: top-dose activity change, negative = inhibition, actives largely listed as inhibitors; FMDV antiviral cell-based qHTS; 410,000 compounds, 1.2% hits; calls by dose curve; tested in HEK293T cells; further: read-out not given here; potency means the concentration at half of the fitted maximal effect; nearly all actives have a fitted effect of over 45% in size
# Starred values were filed as active, the others as inactive; ? = inconclusive; nt = not tested or not shown; + = active, no number; ! = repeats disagree; [ ] = remark or other dose. Unless noted, the call rests on the fitted dose curve; in most records, active means well fitted curve in the direction sought with a large enough effect; inconclusive means small, poorly fitted or top-dose-only effect, or another doubt; inactive means no such curve, though single readings can be large; an effect the other way counts as inactive or inconclusive. On the % scale 0 is the no-effect control and ±100 the full control effect.
SMILES,FBPA Giardia inh,Lassa entry inh,HCV inh,HCMV antiviral,Marburg entry inh,FMDV inh
CS(=O)(=O)N1CCc2cc(-c3csc(NC(=O)Cc4ccccc4)n3)ccc21,0%,?,?,-98*,7.3µM*,nt
COc1ccc(-c2c(C#Cc3ccsc3)c3cc(-c4ccc(C(N)=O)cc4)ccc3n2C)cc1,nt,nt,7.1µM*,?,nt,0%
Cc1nc2scc(-c3ccccc3)c2c(=O)n1N,-2%,-3%,0%,?,-6%,-9%
CCCn1nc(NC(=O)c2ccco2)c2cc3ccccc3nc21,-7%,?,35µM*,4,?,?
Cc1cc(C)cc(-n2c(SCC(N)=O)nc3c([nH]c4ccccc43)c2=O)c1,nt,?,nt,-71*,nt,-15%
O=C(Nc1nc2ccc(S(=O)(=O)N3CCCC3)cc2s1)C1CCCCC1,0%,-25%,?,-62*,?,-9%
Cc1ccc(-n2nnnc2-c2cnc(N3CCCC3)nc2C(F)(F)F)cc1,3%,?,11µM*,?,-12%,?
CC1NC(=O)NC1CCCCCC(=O)Nc1ccc(F)cc1 (centres undefined),-5%,1%,10%,23,?,-3%
CC(=O)c1c(C)oc2ccc(N(C(C)=O)S(=O)(=O)c3ccc(F)cc3C)cc12,nt,-3%,?,2,-21%,?
COc1ccccc1C=NN=C(N)C(N)=NN=Cc1ccccc1OC,nt,-9%,-13%,-5,2%,-6%
CCC[C@H]1[C@@H](NC(=O)Nc2ccc(OC)cc2)CC[C@@]23CCCN2C(=O)CCC[C@@H]13,nt,nt,nt,-2,nt,nt
CCC(C)(C)n1nnnc1CN(Cc1ccco1)Cc1cc2cc3c(cc2[nH]c1=O)OCO3,-1%,-30%,15%,nt,?,-6%
CCC(C)n1cnc2c(c1=O)c1nc3ccccc3nc1n2Cc1ccc(OC)cc1 (centres undefined),-1%,-17%,?,-75*,-26%,-28%
COc1ccc(C(=O)NC(=S)Nc2ccc(CN3CCOCC3)cc2)cc1,-10%,?,-10%,25,-20%[14.2 µM],?
Cc1ccc(NC(=O)c2ccc(C)c(S(=O)(=O)N3CCCCC3)c2)nc1,nt,-10%,-1%,-26,?,-24%
O=C(C1CCC(Cn2c(=O)[nH]c3ccccc3c2=O)CC1)N1CCN(c2ccccc2)CC1 (centres undefined),8%,-13%,-11%[8.37 µM],-18,11%,-18%
CCN1CCN(C(=O)c2cc3ccc(OC)cc3[nH]2)CC1,-5%,nt,11%,122,nt,62%
CC(CCC(=O)OC[C@H]1O[C@H](C#Cc2ccccc2)C=C[C@H]1Oc1ccc(C)cc1)=NO[C@H](C)c1cn([C@H](CO)Cc2ccccc2)nn1,nt,-6%[14.3 µM],nt,nt,?,nt
CCCCC/C=C\C/C=C\C/C=C\C=C\C(=O)CCCC(=O)O,-1%,nt,nt,nt,nt,nt
CN(C)c1ccc(C=C2C=C(c3ccccc3)OC2=O)cc1,nt,nt,nt,-37,nt,28%
CC12CCC(=O)N1C(C(=O)Nc1cc(C(F)(F)F)ccc1N1CCOCC1)CS2 (centres undefined),nt,0%,8.9µM*,-8,-6%,-13%
O=C(N/N=C\c1c(O)ccc2ccccc12)c1ccc(Cn2cccn2)o1,-9%,13µM*,?,-99*,5.8µM*,?
O=C(Cn1c(=O)n(Cc2ccc(C(=O)NCc3ccccc3Cl)cc2)c(=O)c2ccccc21)Nc1ccc(F)c(Cl)c1,nt,?,nt,19,2%[46.1 µM],-6%
COc1ccccc1N1CCN(C(=O)c2cc(CC(C)C)on2)CC1,nt,28%[46.1 µM],nt,-4,8%[46.1 µM],-9%
CCCCCCCCOC(=O)C1=C(C)Nc2nnnn2C1c1cccs1 (centres undefined),-18%,?,-4%,18,?,?
SMILES,FBPA Giardia inh,Lassa entry inh,HCV inh,HCMV antiviral,Marburg entry inh,FMDV inh
COc1ccc(C#Cc2c(-c3ccccc3)n(C)c3ccccc23)cc1,nt,nt,?,0,nt,0%
CC(=O)C1=C(c2ccc(Cl)cc2)N(C(C)=O)n2c(nnc2C2CCCCC2)S1,nt,?,nt,-15,nt,?
COc1ccc(C(NC(=O)C2CCN(Cc3ccc(Oc4ccccc4)cc3)CC2)c2ccccn2)cc1 (centres undefined),nt,nt,nt,-9,nt,-22%
COc1ccc(Br)cc1CN(C)CC(=O)Nc1cccc(S(=O)(=O)N2CCCC2)c1,nt,?,8.9µM*,?,?,-5%
O=C(c1cc2c(=O)oc3ccccc3c2s1)N1CCN(c2ccccc2)CC1,nt,?,nt,7,7%[46.1 µM],-16%
Clc1cc2nc3ccccn3c2cc1Cl,6%,16%,25µM*,15,9%,-10%
COc1ccccc1NC(=O)Nc1nc(CC(=O)N2CCN(c3ccccc3)CC2)cs1,nt,?,13µM*,-6,7%[46.1 µM],?
NS(=O)(=O)c1ccc(NC(=O)CN2CCN(c3ccc(F)cc3)CC2)cc1,nt,10%[46.1 µM],nt,-39,nt,-19%
CCOc1ccccc1-c1nnc2n1N=C(c1ccc(OC)cc1)CS2,0%,nt,nt,nt,nt,nt
Cc1ccc(-c2nc3c(Cl)cc(C(F)(F)F)cn3c2Cc2ccccc2C(F)(F)F)cc1,nt,nt,nt,5,nt,-26%
Cc1nc2c(sc3nc(N4CCOCC4)c4c(c32)CC(C)(C)OC4)c(-c2ccc(Cl)cc2)c1C(=O)O,-4%,nt,13µM*,-26,nt,-23%
Cn1nc(C(C)(C)C)cc1C(=O)N1CCCCC1c1cc(C(=O)Nc2ccc(F)c(Cl)c2)no1 (centres undefined),nt,nt,nt,?,nt,25µM*
COc1ccc(C(=O)CSc2nnc(C3CCCCC3)n2N)c(OC)c1,-10%,?,10µM*,5,?,0%
COc1ccccc1N(C)S(=O)(=O)c1ccc(C(=O)Nc2cccc(S(=O)(=O)N3CCOCC3)c2)cc1,nt,nt,10µM*,?,nt,25µM*
Cc1ccc(C(C)C)c2c1C(c1ccc3c(c1)OCO3)CC(=O)O2 (centres undefined),10%[89.2 µM],nt,13µM*,-15,nt,0%
COC(C(=O)Nc1ccc(S(=O)(=O)Nc2ccc(F)cc2)cc1)c1ccccc1 (centres undefined),0%,?,0%,-62*,7.9µM*,6%
COc1cc(CNc2nc(C)c(-c3ccn(CC4CCCN(C)C4)n3)s2)ccc1F (centres undefined),nt,nt,nt,nt,nt,0%
COc1ccc(NC(=O)NCCCN2CCN(c3cc(C)ccc3C)CC2)cc1,8%,nt,10µM*,-40,nt,?
O=C(NC(c1ccc(Cl)cc1)c1c(O)ccc2ccccc12)c1ccccc1 (centres undefined),-8%,?,?,-101*,?,?
Cc1c(Cl)cccc1NC(=S)N1CCCN(Cc2ccccc2F)C1,-4%,?,1%,-9,10µM*,1%
CCN(C(=O)CN1C(=O)NC2(CCc3ccccc32)C1=O)C1CCCCC1 (centres undefined),nt,11%,10%,-100*,11%,-9%
